Screening results as filed in PubChem BioAssay.
RPL19A TOR yeast: alters RPL19A-GFP fluorescence in TOR pathway yeast screen. AID 2025. percent response vs DMSO, % at 10 µM. 330,000 tested, 0.3% active. S. cerevisiae RPL19A-GFP strain, flow cytometry, 3 h; stronger effect = lower value;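 active means percent response vs DMSO below 50%; inconclusive means fewer than 70 events counted for the yeast strain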;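 further: median channel GFP fluorescence of the barcoded RPL19A-GFP strain; ratio of sample median GFP to plate DMSO average so 100% = DMSO; lower means less RPL19A-GFP as with rapamycin TOR inhibition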
MEP2-GFP yeast: yeast TOR pathway MEP2-GFP modulation; S. cerevisiae MEP2-GFP strain, flow cytometry GFP, 3 h; 100% = DMSO control level; GFP response vs DMSO, % at 10 µM; 330,000 tested, 0.51% active; AID 2016;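 active means GFP response versus DMSO above a set limit, roughly screen mean plus 3 SD, cut at about 180% in these data; inconclusive means fewer than 70 cells counted for a yeast strain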;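 further: median GFP fluorescence of the barcode-gated MEP2-GFP cells per well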
AGP1 TOR yeast: modulators of TOR pathway AGP1-GFP in S. cerevisiae; AID 2066; GFP response vs DMSO, % at 10 µM; S. cerevisiae AGP1-GFP multiplex flow cytometry, 3 h; GFP as percent of DMSO wells; 320,000 tested, 0.02% active;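 active means GFP response relative to DMSO above a set limit, near screen average plus 3 SD, cut at about 150% in these data; inconclusive means fewer than 70 cells counted for the yeast strain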;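 further: median GFP channel fluorescence of the gated AGP1 strain per well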
CIT2 TOR yeast: alters CIT2-GFP fluorescence in TOR pathway yeast screen; GFP response vs DMSO, % at 10 µM; S. cerevisiae CIT2-GFP strain, flow cytometry, 3 h; 100 means same as DMSO wells; 320,000 tested, 0.065% active; AID 2029;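 active means GFP response relative to DMSO above a set limit, near the screen mean plus 3 SD, cut at about 150% in these data; inconclusive means Fewer than 70 cells measured for a yeast strain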;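 further: ratio of well median GFP fluorescence to mean of DMSO wells on the plate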
LAP4 TOR yeast: modulators of TOR pathway LAP4-GFP in S. cerevisiae; S. cerevisiae LAP4-GFP multiplex, flow cytometry GFP, 3 h; median GFP as percent of DMSO wells; GFP response vs DMSO, % at 10 µM; 320,000 tested, 0.34% active; AID 2023;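 active means GFP response vs DMSO above a set limit, about the screen mean plus 3 SD, cut at about 150% in these data; inconclusive means under 70 cell events counted for the yeast strain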
LAP4-GFP pick2: reconfirmed LAP4-GFP TOR pathway modulator in yeast | S. cerevisiae LAP4-GFP strain, flow cytometry GFP, 3 h | shares compounds with LAP4 TOR yeast | AID 2621 | 590 tested, 20% active | GFP response vs DMSO, % at 10 µM;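 active means GFP signal as percent of the solvent control above about 150%, meaning raised reporter expression, limit read from the data; inconclusive means fewer than 70 cells counted in the well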;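 further: ratio of well median GFP fluorescence to plate DMSO mean so 100% = DMSO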
MEP2 cherry2: second confirmation of modulators of TOR reporter MEP2-GFP in yeast. shares compounds with LAP4 TOR yeast. S. cerevisiae MEP2-GFP strain, flow cytometry GFP, 3 h. GFP response vs DMSO, % at 10 µM. 590 tested, 10% active;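 active means GFP signal above 150% of the solvent control wells, that is a rise of more than half; inconclusive means fewer than 70 yeast cells counted in the well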;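 further: median channel GFP fluorescence of all gated yeast cells per well; ratio of median GFP to plate DMSO average so 100% = DMSO level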
RPL19A-GFP pick2: second confirmation of modulators of TOR reporter RPL19A-GFP in yeast | shares compounds with LAP4 TOR yeast | S. cerevisiae RPL19A-GFP strain, flow cytometry GFP, 3 h; stronger effect = lower value; 100% means same as DMSO wells | GFP response vs DMSO, % at 10 µM | 590 tested, 3% active | AID 2623;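 active means under 65% GFP response relative to DMSO; inconclusive means yeast strain with under 70 measured events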;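 further: median GFP channel fluorescence per well over the all cells gate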
CIT2 GFP CP2: yeast CIT2-GFP TOR reporter modulation, second cherry pick; shares compounds with LAP4 TOR yeast; S. cerevisiae CIT2-GFP strain, flow cytometry GFP, 3 h; DMSO control wells read 100%; GFP response vs DMSO, % at 10 µM; 590 tested, 8% active; AID 2624;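 active means GFP response vs DMSO above about 150%, limit read from the data; inconclusive means fewer than 70 events counted for a yeast strain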;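 further: median green fluorescence per well over all gated yeast cells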
AGP1-GFP pick2: yeast AGP1-GFP TOR reporter modulation, second cherry pick | shares compounds with LAP4 TOR yeast | S. cerevisiae AGP1-GFP strain, flow cytometry GFP, 3 h | percent response vs DMSO, % at 10 µM | 590 tested, under 10 active;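 active means over 150 percent of DMSO response; inconclusive means yeast strain measured with under 70 events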;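 further: median GFP channel fluorescence over all cells without mother daughter split; sample median GFP divided by mean DMSO control so 100% equals DMSO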
The depositor's hits bear a star; u = inconclusive; x = no result given; [ ] = another dose, or the depositor's remark. Shown are actives, neighbours in structure and some others; about 0.93% of the full set was active somewhere.

SMILES	RPL19A TOR yeast	MEP2-GFP yeast	AGP1 TOR yeast	CIT2 TOR yeast	LAP4 TOR yeast	others
Cc1cccc(CCNC(=O)CCS(=O)(=O)c2cc3c(cc2Cl)NC(=O)CO3)c1	100.3	98.0	100.4	100.6	100.2
O=C(Nc1ncnc2sc3c(c12)CCCCC3)c1ccco1	94.7	183.9*[may fluoresce violet]	82.5	u	105.0
Cc1cc(C)c(S(=O)(=O)c2cccc(C)c2C)c(=O)[nH]1	53.9	387.1*[may fluoresce violet]	15.8	u	73.7
CS(=O)(=O)Nc1cccc(C2=NN(S(C)(=O)=O)C(c3ccc4c(c3)OCO4)C2)c1 (stereo unspecified)	97.3	103.8	94.0	102.1	91.5
Cc1cc2c(cc1C)CSC(c1c(O)ccc3ccccc13)SC2	62.3	232.1*[may fluoresce violet]	u	u	70.7
CC1=CC(C)C(/C=N/n2cnnc2)C(C)C1 (stereo unspecified)	103.4	114.4	x	109.9	106.2
C/C(=N\NC(=O)COc1ccccc1-c1ccccc1)c1ccccn1	90.1	93.5	94.6	104.6	170.9*
Cc1cc(C(=O)CN2C(=O)NC3(CCCc4ccccc43)C2=O)c(C)n1Cc1cccs1 (stereo unspecified)	103.9	112.8	106.3	103.4	99.7
S=C(NCCNCc1ccccc1)NC1CCCCC1	52.1	140.2	56.6	92.8	90.8	LAP4-GFP pick2=101.0;MEP2 cherry2=99.8;RPL19A-GFP pick2=100.9;CIT2 GFP CP2=100.7;AGP1-GFP pick2=101.6
O=C(CN1C(=O)NC(Cc2ccccc2)C1=O)Nc1ccc(OC(F)F)cc1 (stereo unspecified)	97.8	94.4	101.1	98.2	100.8
COc1ccc(S(=O)(=O)N2CCc3ccccc32)cc1C(=O)NC1(C)CCS(=O)(=O)C1 (stereo unspecified)	116.6	171.9	125.3	165.3*	158.2*	LAP4-GFP pick2=97.2;MEP2 cherry2=94.3;RPL19A-GFP pick2=100.0;CIT2 GFP CP2=104.3;AGP1-GFP pick2=97.2
CCOc1ccc(OCCC(=O)OCC(=O)Nc2cc(S(=O)(=O)N3CCOCC3)ccc2C)cc1	100.0	103.2	104.3	97.4	114.8
CCCNc1nc(C)cc(-c2cc(C(=O)NC3CCCC3)on2)n1	95.5	91.7	84.8	103.0	155.7*	LAP4-GFP pick2=105.8;MEP2 cherry2=101.5;RPL19A-GFP pick2=97.9;CIT2 GFP CP2=90.5;AGP1-GFP pick2=95.7
CCSC1=NSC2=NC(=O)/C(=C\c3coc4ccccc4c3=O)C(=N)N12	85.1	268.0*	39.8	73.9	130.4	LAP4-GFP pick2=308.6*;MEP2 cherry2=169.4*;RPL19A-GFP pick2=169.1;CIT2 GFP CP2=161.3*;AGP1-GFP pick2=113.5
COc1ccccc1-c1nnc(SCCN2CCOCC2)n1-c1ccc(C)cc1	70.8	196.3*	30.1	124.3	99.6	LAP4-GFP pick2=102.2;MEP2 cherry2=99.6;RPL19A-GFP pick2=100.8;CIT2 GFP CP2=114.0;AGP1-GFP pick2=97.1
CCN(CC)C1=CC2=CC(=C(C#N)C#N)CCC2CC1 (stereo unspecified)	139.7	297.3*[may fluoresce green]	123.5	310.0*[may fluoresce green]	197.2*[may fluoresce green]	LAP4-GFP pick2=353.7*;MEP2 cherry2=469.9*;RPL19A-GFP pick2=127.8;CIT2 GFP CP2=433.9*;AGP1-GFP pick2=120.0
CCN(Cc1ccccc1)C(=O)C(=O)c1cn(CC(=O)N2CCCC2)c2ccccc12	101.6	104.7	111.6	178.0*	101.7	LAP4-GFP pick2=98.1;MEP2 cherry2=101.5;RPL19A-GFP pick2=100.0;CIT2 GFP CP2=106.3;AGP1-GFP pick2=102.2
COc1ccc(OC)c2sc(NC(=O)CCS(=O)(=O)c3ccccc3)nc12	94.0	98.1	92.4	89.1	100.7
CCS(=O)(=O)Nc1cccc(-c2ccc3nnc(-c4cccnc4)n3n2)c1	79.5	87.9	120.4	100.9	170.8*	LAP4-GFP pick2=99.0;MEP2 cherry2=103.2;RPL19A-GFP pick2=100.4;CIT2 GFP CP2=101.8;AGP1-GFP pick2=100.1
CCCc1nnc(SCC(=O)N2CCCC2)n1CC1CCCO1 (stereo unspecified)	91.8	107.6	x	90.9	100.8
O=C(Nc1cccc(-c2csc(Nc3cccc(C(F)(F)F)c3)n2)c1)c1ccccc1	102.2	100.4	92.8	106.7	140.7
Cc1ccc(C(=O)Oc2ccccc2N2C(=O)C3CCCCC3C2=O)cc1 (stereo unspecified)	16.6*[may fluoresce violet]	249.4*[may fluoresce violet]	u	u	121.2
C/C(N)=N\S(=O)(=O)c1ccc(Cl)cc1	96.3	101.8	96.5	98.1	98.6
C=CCn1c(SCC(=O)N2CCc3ccccc3C2)nc2sc(C)cc2c1=O	96.6	104.7	96.9	97.6	110.5
Cn1c(SCc2nc(-c3ccc(Cl)cc3)no2)nnc1-c1cccs1	100.8	110.5	105.4	107.2	106.2
SMILES	RPL19A TOR yeast	MEP2-GFP yeast	AGP1 TOR yeast	CIT2 TOR yeast	LAP4 TOR yeast	others
CC(=O)c1cccc(S(=O)(=O)N2CCC(C(=O)O)(c3ccccc3)CC2)c1	102.0	103.3	104.7	100.3	93.9
Clc1cc2cccnc2c2ncccc12	94.5	109.0	92.9	83.2	167.9*	LAP4-GFP pick2=131.3;MEP2 cherry2=108.3;RPL19A-GFP pick2=95.2;CIT2 GFP CP2=94.6;AGP1-GFP pick2=88.5
O=c1c2c([N+](=O)[O-])cc([N+](=O)[O-])cc2sn1-c1ccc(Br)cc1	32.0*	78.1	11.6	37.5	62.3	LAP4-GFP pick2=107.2;MEP2 cherry2=96.1;RPL19A-GFP pick2=94.4;CIT2 GFP CP2=102.9;AGP1-GFP pick2=99.5
CCCCN(C)C1=CC2=CC(=C(C#N)C#N)CCC2CC1 (stereo unspecified)	125.7	334.5*	122.9	207.1*	189.6*	LAP4-GFP pick2=489.0*;MEP2 cherry2=821.0*;RPL19A-GFP pick2=152.0;CIT2 GFP CP2=618.8*;AGP1-GFP pick2=132.7
Cc1noc(C)c1COc1ccc(C(=O)N2CCN(c3ccccc3F)CC2)cc1	97.0	97.4	105.8	106.1	100.9
CC(NC(=O)c1ccco1)C(=O)N1CCCCC1 (stereo unspecified)	100.1	109.5	113.0	150.1*	91.3	LAP4-GFP pick2=100.0;MEP2 cherry2=103.2;RPL19A-GFP pick2=100.7;CIT2 GFP CP2=99.5;AGP1-GFP pick2=98.2
N#Cc1c(NCCCO)nc(-c2ccco2)c2c1CCCC2	92.8	243.5*[may fluoresce violet]	17.2	u	102.9
CCN1CCN(Cc2c(O)ccc3c(C)cc(=O)oc23)CC1	105.1	104.7	94.5	96.7	86.7
Cc1nnc(N2CCCC(C(=O)Nc3cc(F)ccc3F)C2)c2nn(-c3ccccc3)c(C)c12 (stereo unspecified)	105.2	103.2	106.3	106.7	100.3
COc1ccc(S(=O)(=O)Nc2ccccc2C(=O)N2CCOCC2)cc1OC	100.8	98.4	97.0	101.3	95.1
O=C(O)Cc1cc(I)c(Oc2ccc(O)c(I)c2)c(I)c1	97.1	93.0	83.0	71.1	138.4
O=C(C1CCC1)N1CCc2cc(S(=O)(=O)NCC3COc4ccccc4O3)ccc21 (stereo unspecified)	96.5	100.0	97.9	91.9	100.0
CCCN1C(=O)CC(C(=O)OC)=C1C	97.3	101.6	99.2	96.6	97.8
Cc1ccc(S(=O)(=O)n2ccc(-c3ccc(OCc4c(F)cccc4Cl)cc3)n2)cc1	97.7	103.4	105.7	104.1	101.9
